The target of experiment [1] is Cytochrome P450 2D6 (Homo sapiens) (UniProt P10635). Kind of experiment: qHTS Assay for Inhibitors and Substrates of Cytochrome P450 2D6 (AID 891). Further: potency means the concentration at half of the fitted maximal effect; nearly all actives have a fitted effect of over 60% in size. To be noted: recombinant CYP2D6, luciferin-ME EGE luminescence; series mostly up to 57.1 µM. The essentials: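 Human CYP2D6 (5 nM) with 30 uM Luciferin-ME EGE (at Km) in 100 mM KPO4, compound preincubated 10 min, then NADPH regeneration system for 60 min at room temperature. Luciferin read by luminescence; normalized to 1.43 uM quinidine.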
Cytochrome P450 2D6 (Homo sapiens), sequence (P10635 whole entry, looked up): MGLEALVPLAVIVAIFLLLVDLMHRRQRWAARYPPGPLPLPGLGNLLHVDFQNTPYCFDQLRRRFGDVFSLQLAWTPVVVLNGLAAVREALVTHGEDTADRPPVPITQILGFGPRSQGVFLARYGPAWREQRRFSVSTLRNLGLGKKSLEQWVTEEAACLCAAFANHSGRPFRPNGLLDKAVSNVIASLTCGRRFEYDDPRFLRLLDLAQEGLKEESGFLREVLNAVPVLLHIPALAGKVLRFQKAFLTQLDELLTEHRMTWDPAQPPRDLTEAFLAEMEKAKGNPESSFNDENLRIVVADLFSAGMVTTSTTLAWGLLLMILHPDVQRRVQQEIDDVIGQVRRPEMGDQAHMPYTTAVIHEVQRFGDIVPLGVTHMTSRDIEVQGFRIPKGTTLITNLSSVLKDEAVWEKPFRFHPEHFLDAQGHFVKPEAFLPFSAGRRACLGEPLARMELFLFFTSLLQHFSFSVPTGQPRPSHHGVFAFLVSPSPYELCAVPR
(In qHTS, concentration-response curves come from the screen itself.)

Experiment [2] can be described thus: Confirmatory screen GU Rhodamine qHTS for Zika virus inhibitors qHTS (AID 1347157). Further: nearly all actives have a fitted effect of over 70% in size. Further: potency means the concentration at half of the fitted maximal effect.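 On activity change, negative = inhibition: plate controls were no-inhibitor wells for no effect and no-enzyme wells for full effect.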 To be noted: purified enzyme assay, Rhodamine110 substrate fluorescence, 15 min; series mostly up to 114 µM. In a few lines: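 A qHTS format was used, with compound concentrations ranging up to 114 microM. Each compound was preincubated with 25 nM NS2B-NS3 protease, and the substrate was then added at 1.5 microM. Curves were fitted with a 4-parameter Hill model.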

Experiment [3] is described as follows: Confirmatory screen NINDS Rhodamine qHTS for Zika virus inhibitors (AID 1347161). Further: potency means the concentration at half of the fitted maximal effect; nearly all actives have a fitted effect of over 60% in size. The conditions noted are these: purified enzyme assay, Rhodamine110 substrate fluorescence, 15 min; series mostly up to 114 µM. The essentials: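 Each compound, titrated, sat 15 min with 25 nM linked protease before 1.5 microM Rhodamine110 substrate went in. Fluorescence gain over the next 15 min, in pH 8.0 Tris with Tween 20, gave Hill-fitted curves.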

Experiment [4] has as its system Zika virus NS2B-NS3 protease (linked). The experiment can be described thus: 384 well plate NINDS AMC confirmatory qHTS for Zika virus inhibitors (AID 1347163). Further: nearly all actives have a fitted effect of over 50% in size. Further: potency means the concentration at half of the fitted maximal effect.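 On activity change, negative = inhibition: linked protease at 5 30 or 60 nM final depending on run; fluorescence of AMC released from Ac-VKTGKR-AMC peptide cleaved by the protease; top concentration of the series differs between compounds; 0% = no-inhibitor control and -100% = no-enzyme control.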 To be noted: Recombinant NS2B-NS3 protease, Ac-VKTGKR-AMC fluorescence; series mostly up to 1 mM. The essentials: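 Linked protease 5/30/60 nM final; cpds up to 1 mM final, ~15 min preinc. Substrate Ac-VKTGKR-AMC 30 microM final. RT, dark, 25 min; FI ex 355/em 460; normalized to no-enzyme/no-inhibitor ctrls.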

Experiment [5] relates to Zika virus NS2B-NS3 protease (linked construct). Kind of experiment: 384 well plate NINDS Rhodamine confirmatory qHTS for Zika virus inhibitors (AID 1347164). Further: nearly all actives have a fitted effect of over 65% in size. Further: potency means the concentration at half of the fitted maximal effect.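 On activity change, negative = inhibition: top concentration of the series differs between compounds; plate controls were no-inhibitor control for no effect and no-enzyme control for full effect.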 To be noted: rhodamine-110 peptide substrate fluorescence; series mostly up to 1 mM. In a few lines: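 Enzyme (final 5/30/60 nM) + cpd (DMSO), ~15 min; add Ac-LKRR-Rd 10 microM final; 25 min RT, dark; FI ex 485/em 538; normalized to no-enzyme, no-inhibitor ctrls; aprotinin intraplate ctrl.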

Experiment [6] in a line: AP1 Signaling Pathway (AID 357; active means well fitted curve in either direction with a large enough effect, not every such curve was filed as active;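 further: ME-180 reporter cells stimulated with EGF at its EC50 level; on the % scale 0 is the no-effect control and ±100 the full control effect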). To be noted: ME-180 (cervical carcinoma) AP-1-bla reporter, EGF-induced, beta-lactamase ratio, 5 h. The essentials:
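Beta-lactamase reporter under AP-1 response element, ME-180 background. Stimulus: EC50 EGF. Compound exposure 5 h, 37 °C. Detection: CCF4, 2.5 h RT, 460/530 nm. Values: AC50 from titration.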

The nature of experiment [7]: NFAT Signaling Pathway (AID 444; active means well fitted curve in either direction with a large enough effect, not every such curve was filed as active;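 further: carbachol stimulus at about its EC50 of 1 µM final; on the % scale 0 is the no-effect control and ±100 the full control effect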). To be noted: Jurkat NFAT-bla M1, carbachol, beta-lactamase ratio, 5 h. The essentials: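 Read-out: CCF4 FRET ratio (460 nm/530 nm) after 1 h RT dye loading, used for %activity and AC50 from titration series. Cells: Jurkat NFAT-β-lactamase/M1 line, treated with compound plus 1 uM carbachol for 5 h, 37 °C.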
The target in experiment [8] is Cytochrome P450 2C9 (Homo sapiens) (UniProt P11712). The experiment can be described thus: qHTS Assay for Inhibitors and Substrates of Cytochrome P450 2C9 (AID 883). Further: potency means the concentration at half of the fitted maximal effect; nearly all actives have a fitted effect of over 60% in size. To be noted: recombinant CYP2C9, luciferin-H luminescence, 60 min; series mostly up to 57.1 µM. In a few lines:
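Turnover of Luciferin-H (100uM, KM) by 10nM human CYP2C9 was measured over 60 min at 37C with NADPH regeneration; inhibitors and some substrates reduce luminescence. Data normalized to sulphaphenazole 57uM.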

Experiment [9] in a line: Confirmation and Secondary Assay for Modulators of Hemoglobin Beta Chain Splicing at IVS2 654 locus (AID 910).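 Further: HeLa cells stably carrying EGFP split by mutant beta-globin IVS2-654 intron; per-well total GFP intensity by laser scanning cytometry after 2-day treatment; % of control where 0% means no effect.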 To be noted: HeLa EGFP-654 splicing reporter, GFP fluorescence, 48 h; series mostly up to 46.1 µM. The essentials:
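Readout: per-well total peak green fluorescence (488 nm ex, 500–520 nm em) from objects 5–250 µm, reflecting correct splicing of an EGFP-654 reporter. Compounds were applied for 2 days at 37 °C to overnight-plated HeLa EGFP-654 cells; controls were DMSO and 500 nM IVS2-654 PNA.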

A short description of experiment [10]: Confirmation and Secondary Assay for Modulators of Hemoglobin Beta Chain Splicing at IVS2 705 locus (AID 930).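 Further: HeLa cells stably expressing the EGFP-705 splicing reporter; GFP fluorescence per well restored by corrected splicing of the IVS2-705 intron in EGFP; % of control where 0% means no effect.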 To be noted: HeLa EGFP-705 splicing reporter, GFP fluorescence, 48 h; series mostly up to 46.1 µM. The essentials:
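HeLa EGFP-705 reporter; 500 cells/well, o/n 37C 5% CO2; cpd 2 d; 488 ex/500-520 em laser scan; total peak GFP intensity/well. Ref: 500 nM […] antisense PNA.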

A short description of experiment [11]: Primary qHTS for small molecule stabilizers of the endoplasmic reticulum resident proteome: Secreted ER Calcium Modulated Protein (SERCaMP) assay (AID 1508630). Further: on the % scale 0 is the no-effect control and ±100 the full control effect. The conditions noted are these: SH-SY5Y GLuc-SERCaMP (Gaussia luciferase released on ER calcium loss) secretion, thapsigargin, luminescence; series mostly up to 38.4 µM. In a few lines:
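GLuc-SERCaMP-expressing SH-SY5Y cells, pretreated 16 h with compound, are challenged with thapsigargin to empty ER calcium stores; after 4 h, coelenterazine is added directly to the medium and luminescence is imaged.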

For experiment [12], the target named is Rap guanine nucleotide exchange factor 3 (Homo sapiens) (UniProt O95398). Kind of experiment: Confirmatory qHTS for antagonist of cAMP-regulated guanine nucleotide exchange factor 3 (EPAC1) (AID 1645880). Further: nearly all actives have a fitted effect of over 55% in size. Further: potency means the concentration at half of the fitted maximal effect. The conditions noted are these: EPAC1 Rap1B-BODIPY-GDP exchange, fluorescence; series mostly up to 115 µM. In a few lines: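 Nucleotide exchange uses 100 nM EPAC1, 250 nM RAP1B-BODIPY-GDP and 50 uM GDP, with compounds in a concentration-titration series. After 5 min at room temperature, fluorescence (480 nm ex/540 nm em) is read every 5 min for 30 min. Data are normalized to control ATA and DMSO.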
Rap guanine nucleotide exchange factor 3 (Homo sapiens), sequence (O95398 whole entry, looked up): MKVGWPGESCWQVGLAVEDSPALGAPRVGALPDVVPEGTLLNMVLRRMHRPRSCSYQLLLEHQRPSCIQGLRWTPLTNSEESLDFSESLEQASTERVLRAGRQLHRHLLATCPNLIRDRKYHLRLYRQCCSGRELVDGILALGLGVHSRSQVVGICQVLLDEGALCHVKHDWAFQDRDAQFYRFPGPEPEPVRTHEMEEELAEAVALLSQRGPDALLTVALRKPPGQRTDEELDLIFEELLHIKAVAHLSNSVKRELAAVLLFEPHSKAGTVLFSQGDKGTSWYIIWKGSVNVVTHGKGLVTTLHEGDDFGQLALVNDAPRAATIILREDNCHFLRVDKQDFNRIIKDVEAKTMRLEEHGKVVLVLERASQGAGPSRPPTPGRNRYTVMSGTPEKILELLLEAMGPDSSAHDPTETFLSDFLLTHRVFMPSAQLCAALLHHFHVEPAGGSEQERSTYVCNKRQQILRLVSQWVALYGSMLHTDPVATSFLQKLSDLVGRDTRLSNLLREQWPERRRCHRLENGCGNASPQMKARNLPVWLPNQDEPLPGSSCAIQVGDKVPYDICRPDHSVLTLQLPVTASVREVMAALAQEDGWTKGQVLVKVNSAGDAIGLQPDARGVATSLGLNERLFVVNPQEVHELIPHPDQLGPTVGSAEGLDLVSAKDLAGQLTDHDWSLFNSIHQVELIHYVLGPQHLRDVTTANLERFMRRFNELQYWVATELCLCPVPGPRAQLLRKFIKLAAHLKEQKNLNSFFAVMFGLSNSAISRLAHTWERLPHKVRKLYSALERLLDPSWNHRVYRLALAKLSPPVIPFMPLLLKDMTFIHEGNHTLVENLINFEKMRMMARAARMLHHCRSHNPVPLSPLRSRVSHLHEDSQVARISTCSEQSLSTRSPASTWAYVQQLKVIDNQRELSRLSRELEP

Experiment [13] concerns the target Rap guanine nucleotide exchange factor 4 (Homo sapiens) (UniProt Q8WZA2). The experiment can be described thus: Confirmatory qHTS for antagonist of cAMP-regulated guanine nucleotide exchange factor 4 (EPAC2) (AID 1645885). Further: on the % scale 0 is the no-effect control and ±100 the full control effect; nearly all actives have a fitted effect of over 25% in size. To be noted: EPAC2 Rap1B-BODIPY-GDP exchange fluorescence, biochemical; series mostly up to 114 µM.
For experiment [14], the target named is Rap guanine nucleotide exchange factor 3 (Homo sapiens) (UniProt O95398). Kind of experiment: Counterscreen qHTS for antagonist of cAMP-regulated guanine nucleotide exchange factor 3 (EPAC1) (AID 1645888).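 Further: fluorescence loss as bound BODIPY-GDP is released from Rap1B; % of control where 0% means no effect.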 To be noted: Rap1B-BODIPY-GDP nucleotide exchange, fluorescence; series mostly up to 154 µM. The essentials:
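Rap1B-BODIPY-GDP 250 nM + GDP 50 uM; cpds 7-pt, final 9.74 nM–152 uM (activator mode) or from 7.32 nM upwards (inhibitor mode); RT; FI 480/540 nm at 5 and 30 min, then ± cAMP, reread.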

Experiment [15] is described as follows: Tertiary RLuc qRT-PCR qHTS assay for Zika virus inhibitors (AID 1347169). Further: top concentration of the series differs between compounds; on the % scale 0 is the no-effect control and ±100 the full control effect; nearly all actives have a fitted effect of over 55% in size. The conditions noted are these: infected Vero cells, reporter luminescence, 48-72 h; series mostly up to 1.74 µM. The essentials:
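Vero, 1,000 cells/well, o/n 37 C; cpd pinned in DMSO; ZIKV-RLuc Cambodian, MOI 1-2, 48-72 h 37 C; live-cell RLuc substrate, lum read at 1-1.5 h.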

Molecules are shown by their SMILES. Unmarked numbers belong to inactive results. Inconclusive results are not listed. Active and inactive are the calls of the source. Unless noted, the call rests on the fitted dose curve; in most records, active means well fitted curve in the direction sought with a large enough effect; inconclusive means small, poorly fitted or top-dose-only effect, or another doubt; inactive means no such curve, though single readings can be large; an effect the other way counts as inactive or inconclusive.

Rap guanine nucleotide exchange factor 4 (Homo sapiens), sequence (Q8WZA2 whole entry, looked up): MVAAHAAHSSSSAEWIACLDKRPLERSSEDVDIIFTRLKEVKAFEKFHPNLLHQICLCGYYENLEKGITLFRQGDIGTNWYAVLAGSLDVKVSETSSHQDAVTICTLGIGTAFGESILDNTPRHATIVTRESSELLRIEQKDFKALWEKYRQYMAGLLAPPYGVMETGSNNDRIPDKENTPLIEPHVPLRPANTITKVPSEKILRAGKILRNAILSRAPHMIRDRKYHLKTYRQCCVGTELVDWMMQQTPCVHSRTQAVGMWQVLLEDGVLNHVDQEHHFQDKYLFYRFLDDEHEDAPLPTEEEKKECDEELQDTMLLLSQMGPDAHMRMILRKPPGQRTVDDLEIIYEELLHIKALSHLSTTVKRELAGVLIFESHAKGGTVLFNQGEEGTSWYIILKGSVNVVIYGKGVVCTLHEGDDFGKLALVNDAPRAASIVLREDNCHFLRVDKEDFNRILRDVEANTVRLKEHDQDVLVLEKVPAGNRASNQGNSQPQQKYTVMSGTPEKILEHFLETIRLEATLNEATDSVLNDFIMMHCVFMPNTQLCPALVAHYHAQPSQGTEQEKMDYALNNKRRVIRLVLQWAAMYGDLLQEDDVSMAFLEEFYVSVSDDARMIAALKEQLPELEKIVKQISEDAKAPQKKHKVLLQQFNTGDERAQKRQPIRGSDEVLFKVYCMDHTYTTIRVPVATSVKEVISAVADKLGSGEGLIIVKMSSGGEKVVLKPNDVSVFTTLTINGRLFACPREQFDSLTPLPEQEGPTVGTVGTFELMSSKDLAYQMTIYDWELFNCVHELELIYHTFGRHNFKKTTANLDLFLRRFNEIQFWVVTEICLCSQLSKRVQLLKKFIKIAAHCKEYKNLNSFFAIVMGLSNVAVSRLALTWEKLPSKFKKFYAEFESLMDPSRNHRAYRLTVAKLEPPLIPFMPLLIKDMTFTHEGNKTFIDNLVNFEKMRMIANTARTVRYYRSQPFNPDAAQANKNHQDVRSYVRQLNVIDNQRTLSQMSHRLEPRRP
Cytochrome P450 2C9 (Homo sapiens), sequence (P11712 whole entry, looked up): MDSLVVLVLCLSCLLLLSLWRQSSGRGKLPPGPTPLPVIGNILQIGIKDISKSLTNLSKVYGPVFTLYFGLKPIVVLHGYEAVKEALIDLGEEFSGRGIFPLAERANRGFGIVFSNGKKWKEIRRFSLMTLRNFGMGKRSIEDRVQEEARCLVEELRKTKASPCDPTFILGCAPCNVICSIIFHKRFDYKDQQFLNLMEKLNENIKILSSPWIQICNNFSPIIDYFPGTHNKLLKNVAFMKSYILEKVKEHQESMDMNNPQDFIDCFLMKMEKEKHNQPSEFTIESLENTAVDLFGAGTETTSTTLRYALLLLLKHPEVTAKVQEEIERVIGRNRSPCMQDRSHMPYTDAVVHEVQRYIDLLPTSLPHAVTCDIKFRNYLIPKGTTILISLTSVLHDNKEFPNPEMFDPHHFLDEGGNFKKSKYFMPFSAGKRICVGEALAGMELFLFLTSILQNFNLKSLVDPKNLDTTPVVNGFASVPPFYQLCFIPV

Consider `O=C1CC2(CCCC2)CC(=O)N1CCCCNC[C@H]1COc2ccccc2O1`, for which the Potency in [1] was 5.01 µM (active).

In the case of `CCOC(=O)c1ccc(CN(Cc2ccc(F)cc2)S(=O)(=O)c2cc(C(=O)Nc3cccc(C(F)(F)F)c3)ccc2F)cc1`, the Potency entry in experiment [2] was “inactive”.

In the case of `CC(C)c1ccc(NC(=O)c2ccc3c(O)c(S(=O)(=O)c4ccccc4)c(=O)[nH]c3c2)cc1`, the Potency in [2] is 17.8 µM (active); in [3], 3.98 µM (active); in [4], 282 µM (active); in experiment [5] it was 28.2 µM (active).

In the case of `O=C(O)c1c(Br)c(Br)c(Br)c(Br)c1C1c2ccc(O)cc2Oc2cc(O)ccc21`, the activity change, negative = inhibition is -20.1% in experiment [6] (at 7.69 µM (top of the series)) and -6.47% in [7] (at 7.69 µM (top of the series)).

Take `O=C(Nc1cc(C(=O)Nc2ccc(S(=O)(=O)O)cc2S(=O)(=O)O)cc(C(=O)Nc2ccc(S(=O)(=O)O)cc2S(=O)(=O)O)c1)Nc1cc(C(=O)Nc2ccc(S(=O)(=O)O)cc2S(=O)(=O)O)cc(C(=O)Nc2ccc(S(=O)(=O)O)cc2S(=O)(=O)O)c1`: the activity change, negative = inhibition in experiment [6] (at 38 µM (top of the series)) is 5.96%; in [7] (at 38 µM (top of the series)), 1.34%. Also, the Potency in [8] was 7.94 µM (active).

As to `O=C(O)c1nc2cc(Cl)c(Cl)cc2[nH]c1=O`, the result in experiment [9] and in experiment [10] was inactive.

For `O=c1c(O)cc(C2Oc3cc(O)cc(O)c3CC2O)cc2c(C3Oc4cc(O)cc(O)c4CC3O)cc(O)c(O)c12` (stereo not drawn), the result in experiment [9] and in [10] was inactive.

With `O=C(Nc1ccc(C(=O)Nc2ccc(C(=O)Nc3ccc(S(=O)(=O)O)c4cc(S(=O)(=O)O)cc(S(=O)(=O)O)c34)cc2)cc1)Nc1ccc(C(=O)Nc2ccc(C(=O)Nc3ccc(S(=O)(=O)O)c4cc(S(=O)(=O)O)cc(S(=O)(=O)O)c34)cc2)cc1`, the Potency entry in experiment [11] was “inactive”.

Take `O=C(O)c1ccccc1-c1c2cc(I)c(=O)c(I)c-2oc2c(I)c(O)c(I)cc12`: in experiment [12], the Potency entry is “inactive”. The activity change, negative = inhibition in experiment [13] is 12.6% [at 12.7 µM]; in experiment [14], 212% [at 30.8 µM].

In the case of `COc1ccc(NS(=O)(=O)c2ccc3c(c2)[C@H]2C=CC[C@H]2[C@@H](c2ccc(C(=O)O)cc2)N3)cc1`, the Potency in [12] is 19 µM (active). In addition, in [13], the Potency result was “inactive”. In addition, the molecule was classed as inactive in [14].

For `O=C(OCc1cc(=O)n2nc(C3CC3)sc2n1)c1ccc(NC(=O)c2ccccc2F)cc1`, the Potency entry in [4], in experiment [5] and in experiment [15] was “inactive” throughout.

In the case of `O=C(Nc1ccccc1C(=O)OCc1cc(=O)n2c3c(sc2n1)CCCC3)c1ccc(F)cc1`, the Potency result in [2], in experiment [15] and in experiment [12] was “inactive” throughout. For the same molecule, in [13], the activity change, negative = inhibition is -5.61% [at 12.7 µM]. The molecule was called inactive in experiment [14].

As for `Cc1ccc(-c2nnc(Nc3ccc(S(N)(=O)=O)cc3)c3ccccc23)cc1S(=O)(=O)N1CCOCC1`, in experiment [15], the Potency result is “inactive”.

As to `O=C(NCc1ccccc1Cl)c1ccc2c(O)c(S(=O)(=O)c3ccccc3)c(=O)[nH]c2c1`, the Potency in [5] was 50.1 µM (active). The Potency entry in experiment [15] is “inactive”.

Source of the values: PubChem BioAssay (NCATS).
